{"source": "PubChem BioAssay AID463173", "about": "(ICCB-Longwood Screening Facility, Harvard Medical School, 2010)", "note": "Screen size: about 52,000 compounds; about 4,300 (8.3%) were called active. The sample as a whole holds a higher share of actives than the screen did. Values without a mark were called inactive. No stated cut-off is given here; in the data, active means survival mostly below about 52% (no sharp cut-off); inactive means mostly above about 56%."}
{"system": "DeltatarO mutant", "assay": "S. aureus survival, RN4220 and DeltatarO strains – OD600, teichoic acid synthesis inhibitors, primary screen (AID 463173)", "conditions": "S. aureus RN4220 wild type/DeltatarO growth, OD600, 18 h, active compounds read low, screened at 18.75 µg/mL (by protocol)"}
{"compound": "CN1C(=O)C(Cc2ccccc2)NC1=S", "note": "(stereo not given)", "survival": "77%"}
{"compound": "Brc1ccc(-c2nc(N3CCN(c4ccccc4)CC3)c3ccccc3n2)cc1", "survival": "117%"}
{"compound": "O=C(CSc1nnc(-c2ccc3c(c2)OCO3)o1)Oc1ccccc1", "survival": "87%"}
{"compound": "CCOc1ccc(NC(=O)NCCN2CCN(c3cc(Cl)ccc3C)CC2)cc1", "survival": "54%"}
{"compound": "O=C(c1ccccc1/S(=N/S(=O)(=O)c1ccccc1)N1CCOCC1)N1CCOCC1", "note": "(stereo not given)", "survival": "75%"}
{"compound": "CCOC(=O)C1CCCN(C(=O)c2cc3c(Cl)nc4ccccc4c3s2)C1", "note": "(stereo not given)", "survival": "26% (active)"}
{"compound": "O=C(Cn1c(=O)oc2cc(Cl)ccc21)Nc1cccc(C(F)(F)F)c1", "survival": "89%"}
{"compound": "COc1ccc(N2CCN(CCCNC(=O)c3cc(Nc4ccccc4OC)nc4ccccc34)CC2)cc1", "survival": "62%"}
{"compound": "CCN(c1cccc(C)c1)S(=O)(=O)c1nnc(NC(=O)c2cccs2)s1", "survival": "21% (active)"}
{"compound": "CN(C)CCNC(=O)c1ccc(-n2c(-c3ccccc3)cc3c2CCCC3)cc1", "survival": "33% (active)"}
{"compound": "Cc1ccc(CNC(=O)CCCCn2c(=O)c3ccccc3n(Cc3ccc(Cl)cc3)c2=O)cc1", "survival": "105%"}
{"compound": "CC(=O)c1cccc(NC(=O)Cn2c(SCC(=O)Nc3ccc(F)cc3)nc3ccccc32)c1", "survival": "20% (active)"}
{"compound": "CCCCOc1ccc(CN2C(=O)C(=O)c3cc(Br)cc(C)c32)cc1OC", "survival": "49%"}
{"compound": "Cc1ccc(NC(=O)C(=O)NCCc2sc(-c3ccc(Cl)cc3)nc2C)cc1C", "survival": "104%"}
{"compound": "Cc1cc(C)c2c(n1)SCC(=O)N2CC(=O)Nc1c(C)cccc1C", "survival": "98%"}
{"compound": "Cc1ccc(S(=O)(=O)c2cn(CC(=O)Nc3ccc(Cl)cc3)c3ccc(F)cc3c2=O)cc1C", "survival": "53%"}
{"compound": "Cc1cc(C)c(NC(=O)C(C)n2c(=O)cc(C)c3c(C)nn(-c4ccccc4)c32)c(C)c1", "note": "(stereo not given)", "survival": "81%"}
{"compound": "COC(=O)c1ccc(-c2nc(-c3ccc(OC)c(OC)c3)no2)cc1", "survival": "64%"}
{"compound": "Cc1ccc2c(c1)N(CC(=O)N(Cc1cccnc1)C1CCCC1)C(=O)C(C)O2", "note": "(stereo not given)", "survival": "97%"}
{"compound": "CCCCOC(=O)c1ccc(OC(=O)c2sc3ncn(Cc4ccccc4Cl)c(=O)c3c2C)cc1", "survival": "90%"}
{"compound": "Cc1nc(-c2ccccc2)sc1-c1ccc(SCC(=O)NCc2ccccc2)nn1", "survival": "58%"}
{"compound": "COc1ccccc1N1CCN(S(=O)(=O)CCNC(=O)COc2ccccc2F)CC1", "survival": "83%"}
{"compound": "CCc1ccc(NC(=O)CCn2nc(C)c(S(=O)(=O)N3CCCCC3)c2C)cc1", "survival": "128%"}
{"compound": "O=C(COc1ccccc1Cl)Nc1ccccc1OCc1cc(=O)n2ccccc2n1", "survival": "92%"}
{"compound": "Cc1cccc(NC(=O)c2sc3nc4n(c(=O)c3c2C)N=C(c2ccc(F)cc2)CS4)c1C", "survival": "99%"}
{"compound": "CCOc1ccc(CC(=O)Nc2cccc(-c3nc4cccnc4s3)c2C)cc1", "survival": "90%"}
{"compound": "CNC(=O)CN1C(=O)COc2ccc(S(=O)(=O)N3CCCCCC3)cc21", "survival": "91%"}
{"compound": "CCN(C(=O)c1cc2c(s1)-c1ccccc1OC2)c1cccc(C(F)(F)F)c1", "survival": "-1% (active)"}
{"compound": "COc1ccc(-c2nn(C)c3sc(C(=O)N4CCN(c5cccc(Cl)c5)CC4)cc23)cc1OC", "survival": "54% (active)"}
{"compound": "Cc1ccc(CCNC(=O)CCSCc2ccccc2F)cc1", "survival": "-4% (active)"}
{"compound": "O=C(CCCn1c(=O)c2sccc2n(Cc2c(F)cccc2Cl)c1=O)NCc1ccccc1", "survival": "138%"}
{"compound": "CCOC(=O)CSc1nc2sc3c(c2c(=O)n1CC)CCCC3", "survival": "58%"}
{"compound": "CCOc1ccc(C2C(C(=O)OC)=C(C)NC3=C2C(=O)c2ccccc23)cc1OC", "note": "(stereo not given)", "survival": "48%"}
{"compound": "O=C(NCCCc1nc2ccccc2n1Cc1ccccc1Cl)c1ccco1", "survival": "66%"}
{"compound": "COc1ccc(C2C=C(c3ccc(C)cc3)Nc3c(C(=O)Nc4ccccc4)cnn32)cc1", "note": "(stereo not given)", "survival": "53% (active)"}
{"compound": "Cc1ccc2oc(C(=O)Nc3ccc(S(=O)(=O)Nc4onc(C)c4C)cc3)cc(=O)c2c1", "survival": "71%"}
{"compound": "COc1ccccc1N1CCN(C(=O)c2ccc3c(c2)CCN3S(=O)(=O)c2ccccc2)CC1", "survival": "62%"}
{"compound": "CCOc1ccc(CNC(=O)C2CCN(S(=O)(=O)c3cn(C)cn3)CC2)cc1", "survival": "99%"}
{"compound": "Cc1cc(SCC(=O)Nc2nsc(-c3ccc(C(C)(C)C)cc3)n2)nc2ccccc12", "survival": "13% (active)"}
{"compound": "COc1ccccc1CCNC(=O)C(C)Sc1nc(-c2ccccc2)cc(C(F)(F)F)n1", "note": "(stereo not given)", "survival": "65%"}
{"compound": "COc1cccc(-c2nc(SCC(=O)NCC3CCCO3)c(-c3ccc(Cl)cc3)[nH]2)c1", "note": "(stereo not given)", "survival": "63%"}
{"compound": "CCOC(=O)c1c(NC(=O)CS(=O)(=O)c2ccc(C)cc2)sc2c1CCC(C)C2", "note": "(stereo not given)", "survival": "102%"}
{"compound": "CCCNC(=O)CN1C(=O)COc2ccc(S(=O)(=O)N3CCCC3)cc21", "survival": "86%"}
{"compound": "Cc1ccc(N(CC(C)C)S(=O)(=O)c2nnc(NC(=O)c3ccco3)s2)cc1", "survival": "44% (active)"}
{"compound": "COc1cccc(-c2cc(C(F)(F)F)n3nc(-c4ccc(C)cc4)cc3n2)c1", "survival": "142%"}
